According to PubChem BioAssay AID1259415 (National Center for Advancing Translational Sciences (NCATS), 2018):
Out of some 410,000 compounds screened, about 18,000 (4.4%) were called active. Another 7% or so got no clear call; they are omitted. No stated cut-off is given here; in the data, active means activity change below about -60%; inconclusive means no clear call, values can overlap the other calls; inactive means above about -39%. The full list was thinned out, with actives kept by preference.

Test: qHTS Assay for inhibitors of the human cytomegalovirus (HCMV)
Details: HFF cells, HCMV-luciferase reporter, 72 h; at 57.5 µM; hits give low values
How it was run: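 Cell-based, HFFs, 1000 cells/well, 16 h 37C; cpds in DMSO + HCMV-luc, MOI 1 PFU/cell; 72 h 37C; OneGlo luminescence after 5 min RT; norm. to buffer vs Salinomycin 10uM.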
On the % scale 0 is the no-effect control and ±100 the full control effect.

Row | SMILES | activity change, negative = inhibition
1 | Cc1ccc(CNC(=O)CSc2c3c(nc4cc(Cl)ccc24)CCCC3)cc1 | -19.8% (inactive)
2 | Cc1cc(N2CCN(c3cccc(C(F)(F)F)c3)CC2)n2nc(-c3ccccc3)nc2n1 | -20.6% (inactive)
3 | Cc1onc(-c2ccccc2Cl)c1C(=O)N(Cc1ccc(N(C)C)cc1)C(C)C | -25.9% (inactive)
4 | CCOC(=O)[C@]12Cc3ccccc3[C@H]1N(C1CCCCC1)C(=O)c1cc(OC)ccc12 | -101% (active)
5 | Cc1ccc(-c2nnc(Nc3ccc(OCC(N)=O)cc3)c3ccccc23)cc1S(=O)(=O)NCC1CCCO1 (stereo not given) | -19.2% (inactive)
6 | CCc1ccccc1OCCSc1nc(-c2cccs2)nc2cc(=O)[nH]n12 | -12.5% (inactive)
7 | Cc1cccc(CN2CCN(C3CN(Cc4cn(Cc5cc(C)cc(C)c5)nn4)S(=O)(=O)C3)CC2)c1 (stereo not given) | -101% (active)
8 | Cc1ccc(OCC(=O)Nc2ccccc2Sc2ccc(Cl)cc2)c([N+](=O)[O-])n1 | -14.6% (inactive)
9 | COCCN(CCOC)S(=O)(=O)c1ccc(C(=O)Nc2nc3c(s2)CCc2ccccc2-3)cc1 | -63.9% (active)
10 | CSc1ncnc2c1ncn2CC(=O)C1CCC2C3CCC4=CC(=O)CCC4(C)C3CCC12C (stereo not given) | -83% (active)
11 | Cc1c(Cl)c([N+](=O)[O-])nn1CC(=O)NCC1CCCO1 (stereo not given) | 35.2% (inactive)
12 | O=C(CCNC(=O)c1ccc(Cl)cc1)NC1CCCc2ccccc21 (stereo not given) | -82% (active)
13 | COc1ccc(-n2nc3c(c2NC(=O)Cc2cccc(C)c2)CS(=O)C3)cc1 (stereo not given) | 0.139% (inactive)
14 | O=C(NCc1ccncc1)C(=O)NCc1ccco1 | -17.8% (inactive)
15 | Cc1cc(F)ccc1NC1(c2ccccc2)C(=O)c2ccccc2C1=O | 6.52% (inactive)
16 | CCc1ccccc1NC(=O)CSc1nnc(-c2ccccc2)c(-c2ccccc2)n1 | -84.3% (active)
17 | S=C(Nc1ccc(Br)cc1Cl)NC1CCN(Cc2ccccc2)CC1 | -84.5% (active)
18 | Cc1ccc(S(=O)(=O)c2cn(Cc3ccccc3)c3cc(N4CCCC4)c(F)cc3c2=O)c(C)c1 | 10.5% (inactive)
19 | Cc1nc(N)sc1-c1ccccc1 | -23.6% (inactive)
20 | CC1CC(C)CN(C/C=C/c2ccccc2[N+](=O)[O-])C1 (stereo not given) | 71.9% (inactive)
21 | O=C(COc1ccccc1Cl)Nc1ccccc1C(=O)NC1CC1 | -2.06% (inactive)
22 | Cc1cc(=O)n2[nH]c(-c3sccc3-n3c(C)ccc3C)cc2n1 | -64.1% (active)

Row | SMILES | activity change, negative = inhibition
23 | O=C(Nc1ccc2oc(-c3ccc(O)c(Br)c3)nc2c1)c1cc2ccccc2o1 | 17.1% (inactive)
24 | Cc1ccc(S(=O)(=O)n2nc(-c3ccc(Cl)cc3)nc2NCc2ccccc2)cc1 | 8.1% (inactive)
25 | Cc1cc(C)c2oc(-c3cccc(NC(=O)c4cccc(F)c4)c3C)nc2c1 | -0.821% (inactive)
26 | COc1ccc(NC(=O)C2CCN(c3ccc(Sc4ccc(C)cc4)nn3)CC2)c(OC)c1 | 11.3% (inactive)
27 | COc1cccc2cc(-c3nc(Cl)c4c5c(sc4n3)CC(C)CC5)c(=O)oc12 (stereo not given) | 7.76% (inactive)
28 | COc1ccc(Cn2ccc3nc(C)c(C(=O)Nc4ccc(C)c(F)c4)cc3c2=O)cc1 | 0.318% (inactive)
29 | COc1ccc(CCN2C(=O)c3oc4cc(C)cc(C)c4c(=O)c3C2c2ccccc2F)cc1OC (stereo not given) | -2.86% (inactive)
30 | C/C(=N\NC(=O)NC1CCCCC1)c1ccc(OC(F)F)cc1OC(F)F | -36.3% (inactive)
31 | COc1ccc(C(=O)N2CCCC(C(=O)c3ccccc3OC)C2)cc1OC (stereo not given) | -10.3% (inactive)
32 | Cc1ccc(S(=O)(=O)Nc2ccccc2CNc2c(C)n(C)n(-c3ccccc3)c2=O)cc1 | -7.12% (inactive)
33 | Cc1c(Cl)cccc1-c1ccc(CNCCCSc2nnnn2C)o1 | -0.502% (inactive)
34 | C/C(=N\NC(=O)c1ccccc1F)c1ccccn1 | -113% (active)
35 | COc1ccc(CCNC(=O)c2ccc(CS(=O)(=O)c3ccc(Br)cc3)o2)cc1OC | -92.4% (active)
36 | Cc1ccc(CCNC(=O)c2ccc3c(c2)nc2n3CCC(C)C2)cc1 (stereo not given) | 14.9% (inactive)
37 | CC(C)(C)OC(=O)N1CCC(c2c(C(=O)Nc3ccc4c(c3)OCO4)cnn2-c2ccccc2)CC1 | -8.71% (inactive)
38 | CC(C)Oc1ccc(/C=N/NC(=O)c2nnn(-c3nonc3N)c2CN(C)C2CCCCC2)cc1 | 7.96% (inactive)
39 | O=C(Nc1ccccc1Br)c1cc(CN2CCCC2)on1 | 27.2% (inactive)
40 | CCOc1cc(C2C(C(=O)OC)=C(C)NC3=C2C(=O)c2ccccc23)ccc1O (stereo not given) | -8.78% (inactive)
41 | CCOC(=O)c1scc(-c2ccc(C)cc2)c1S(=O)(=O)Nc1cc(C)ccc1C | -16.6% (inactive)
42 | O=C(c1cccc(F)c1)N1CCN(c2ccc([N+](=O)[O-])c3cccnc23)CC1 | -7.42% (inactive)
43 | O=C(CC1Sc2ccccc2NC1=O)NNc1ccc(Cl)c(Cl)c1 (stereo not given) | -35.8% (inactive)
44 | CCn1c(-c2ccncc2)n[nH]c1=S | -21.8% (inactive)

Row | SMILES | activity change, negative = inhibition
45 | COC(=O)C1(O)CC(C(C)C)=NN1C(=O)c1ccc(Cl)cc1 (stereo not given) | 27.1% (inactive)
46 | CC1CCc2sc(C(=O)NCC(c3ccco3)N3CCCCC3)cc2C1 (stereo not given) | -61.7% (active)
47 | COc1cccc(C(=O)Nc2ccc3oc(-c4ccc5ccccc5c4)nc3c2)c1 | 12.9% (inactive)
48 | COc1cn(CC(=O)Nc2cccc(C)c2C)c(CN2CCCCC2)cc1=O | 6.56% (inactive)
49 | CC(C)NC(=O)c1nn(-c2ccccc2F)nc1CO | -26.3% (inactive)
50 | CCC(C)(C)n1nnnc1C(c1cccs1)N1CCN(c2nc3ccccc3s2)CC1 (stereo not given) | -76.3% (active)
51 | COc1cccc(-n2c(SCC(=O)NC3CCCCC3)nc3n[nH]c(C)c3c2=N)c1 | 28% (inactive)
52 | O=C(OCc1cc(=O)n2nc(C3CC3)sc2n1)c1ccccc1Cl | -5.87% (inactive)
53 | COc1cc(C(=O)N2CCC(c3ccncc3)CC2)cc(OC)c1OC | 18% (inactive)
54 | COc1ccc(C(=O)NCC(c2ccc(N(C)C)cc2)N2CCc3ccccc32)c(OC)c1 (stereo not given) | -18.8% (inactive)
55 | CNc1nc2cnc(-c3ccsc3)cc2n1Cc1ccccc1 | 12.4% (inactive)
56 | O=C(/C=C/c1ccccc1)N1CCN(Cc2cc(=O)n3nc(-c4ccccc4F)sc3n2)CC1 | 34.4% (inactive)
57 | COc1cccc(C(=O)c2sc3nc(-c4ccccc4)cc(C(F)(F)F)c3c2N)c1 | 7.18% (inactive)
58 | Nc1ccc(C(=O)OCC(=O)NC2CCCc3ccccc32)cc1[N+](=O)[O-] (stereo not given) | -3.15% (inactive)
59 | CCOc1ccc(N(CC)C(=O)c2cc3c(=O)oc4ccccc4c3s2)cc1 | 5.06% (inactive)
60 | CCn1c(NC(=O)c2ccccc2)c(-c2cccs2)c(=O)c2ccccc21 | 25.8% (inactive)
61 | COc1ccc(CNC(=O)/C(C#N)=C/c2cccc(OC)c2OC)cc1 | -83.6% (active)
62 | O=S(=O)([N-]c1nc2ccccc2nc1-[n+]1ccc(Cc2ccccc2)cc1)c1ccc(Br)s1 | -110% (active)
63 | Cc1ccc(OCC(=O)Nc2ccc(NC(=O)c3cccs3)cc2)c(C)c1 | -90.8% (active)
64 | CCOc1ccc(N2C(=O)Nc3ccccc3C2(O)C(=O)NCc2ccco2)cc1 (stereo not given) | 14.9% (inactive)
65 | Cc1c(NS(=O)(=O)c2cccc(C(=O)Nc3ccc(SC(F)F)cc3)c2)c(=O)n(-c2ccccc2)n1C | -2.26% (inactive)
66 | CC(C)(C)C1CCc2c(sc(NC(=O)c3ccccc3F)c2C(=O)N2CCCCC2)C1 (stereo not given) | -1.57% (inactive)

Row | SMILES | activity change, negative = inhibition
67 | Cc1ccc(NC(=O)CCCn2c(=O)c3cccn3c3ccccc32)cc1Cl | 4.78% (inactive)
68 | COc1cccc(CNC(=O)[C@@H]2CCCN2C(=O)[C@@H]2CCCN2C(=O)c2ccccc2)c1 | -2.63% (inactive)
69 | CCCCn1c(=O)c2oc3ccccc3c2n(CC(=O)Nc2ccccc2OC)c1=O | 17% (inactive)
70 | COCCN(Cc1ccco1)C(=O)Cn1ncc2c([nH]c3ccccc32)c1=O | 1.17% (inactive)
71 | COc1ccc(CNC(=O)Cn2nnc(-c3ccc(S(C)(=O)=O)cc3)n2)cc1 | 21.5% (inactive)
72 | COc1ccc(CC(=O)N2CC(=O)Nc3ccc(Br)cc3C2c2ccc(F)cc2)cc1OC (stereo not given) | -3.53% (inactive)
73 | COc1ccc(CNC(=O)Cc2coc3ccc(C(C)C)cc23)cc1 | -6.28% (inactive)
74 | COc1ccc(-c2ccc(Nc3ccc(S(=O)(=O)N4CCCC4)cc3)nn2)cc1OC | -67% (active)
75 | COc1ccc(CCNC(=O)CC2SC(=Nc3cc(C)cc(C)c3)NC2=O)cc1OC (stereo not given) | 37.9% (inactive)
76 | Cc1ccc(S(=O)(=O)N(C)C)cc1NC(=O)COC(=O)/C=C/c1cccs1 | -32.1% (inactive)
77 | CCOc1ccc(NCCC(=O)c2ccc3c(c2)OCO3)cc1 | -3.98% (inactive)
78 | O=C(Nc1cc(C(F)(F)F)ccc1Cl)c1cc2nc(-c3ccc4c(c3)OCO4)cc(C(F)(F)F)n2n1 | 4.65% (inactive)
79 | CN(Cc1ccccc1)C(=O)c1cn(C)c2ccc(S(=O)(=O)N(C)C3CCCCC3)cc2c1=O | 13.4% (inactive)
80 | O=C(/C=C/c1ccc(OCc2c(F)cccc2Cl)cc1)N1CCOCC1 | -85.8% (active)
81 | CC(=O)N1C[C@@H](CO)[C@@H](N(C)C(=O)c2ccco2)C[C@H]1c1ccccc1 | -4.23% (inactive)
82 | COc1ccc(-n2c(SCC(=O)Nc3sc4c(c3C#N)CCCC4)nnc2-c2ccc(O)cc2)cc1 | -15.5% (inactive)
83 | COc1ccccc1C(=O)Oc1ccc(N2C(=O)CCC2=O)cc1 | -9.72% (inactive)
84 | Cc1c(C#N)c(NC(=O)c2ccccc2)n(Cc2ccccc2)c1C | -33.4% (inactive)
85 | COc1ccc(CNC(=O)c2cc3c(=O)[nH]c4ccccc4c3s2)cc1 | -6.89% (inactive)
